Assay results published in paper PMC7819943, “Rice protein-binding microarrays: a tool to detect cis-acting elements near promoter regions in rice”.
Whole data set: some 39,000 sequences, median “fluorescence intensity (a.u.)” near 4,300, cut for the highest 2% near 39,000. The full list was thinned out, with the highest values kept by preference.

Each sequence was assayed against T1, OsSMF1 (Oryza sativa, UniProt Q6ZLB0 1-436) (assay: protein-binding microarray (RPBM); PBS, 2% BSA, 51.3 ng/ul salmon testes DNA, 50 uM zinc acetate, 200 nM TF, 25 C, 1 h; high values mean tight binding). Settings: protein: recombinant; tags: N-terminal polyhistidine and DsRed monomer fusion (pET32a); chain copies: 2; label: CyDye5-dUTP incorporated in the synthesized complementary strand; 3' TTTTT single-stranded linker to array surface; dsDNA, one strand shown.
T1 sequence: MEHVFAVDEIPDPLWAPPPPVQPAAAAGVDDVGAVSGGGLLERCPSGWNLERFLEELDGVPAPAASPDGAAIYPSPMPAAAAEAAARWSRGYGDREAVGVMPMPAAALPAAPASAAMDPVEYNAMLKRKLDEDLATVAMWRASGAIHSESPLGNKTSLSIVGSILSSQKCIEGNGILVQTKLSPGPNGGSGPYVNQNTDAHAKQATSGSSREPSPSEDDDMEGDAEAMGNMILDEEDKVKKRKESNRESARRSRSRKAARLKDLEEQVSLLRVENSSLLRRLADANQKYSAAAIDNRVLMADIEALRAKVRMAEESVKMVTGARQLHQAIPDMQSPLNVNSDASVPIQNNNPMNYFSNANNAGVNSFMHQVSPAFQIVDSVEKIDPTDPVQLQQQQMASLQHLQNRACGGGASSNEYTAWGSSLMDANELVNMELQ
Procedure, shortened: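 The binding signal for each feature is its fluorescence intensity in arbitrary units. An Axon 4000B scanner was used to read a custom Agilent array that had been made double-stranded with Cy5-dUTP primer extension, blocked with 2% BSA, incubated at 25 °C for 1 h with 200 nM protein in PBS, 2% BSA, salmon testes DNA and 50 µM zinc acetate, and washed. The protein was an N-terminal polyhistidine–DsRed transcription factor fusion from E. coli BL21-CodonPlus, purified on Ni–NTA.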

First: TTCCATTTCTTCCCCTCGCCAAGGCGAGGCCGCGAGAGGGCGGAGTCACCTAGTGCAG
Second: ATCGAAGGCGAGAGCTCTTCTTCTTCCCCTCCTCCAAGCACGGAGTCACCTAGTGCAG
The binding signal of the first is lower: 9040 fluorescence intensity (a.u.) for the first, 60500 fluorescence intensity (a.u.) for the second.

Compared with “TAAAAGCCAAGCACCATCTCGAAGTCTTCTTCCTCCTCCACGGAGTCACCTAGTGCAG”, “CTGTAGAACTTGGACCAGCAGCATCAGCAGTAGTAGCAGGCGGAGTCACCTAGTGCAG” is lower in binding signal: 12500 fluorescence intensity (a.u.) for the first, 3140 fluorescence intensity (a.u.) for the second.

First: GTGATATTCTGTCTTCCTGTGATATCAGCACTGTTTTATGCGGAGTCACCTAGTGCAG
Second: ACCAGTGCGCCACTGCCAGCGCAGCACCCGCCCGGTTTAACGGAGTCACCTAGTGCAG
The binding signal of the first is higher: 3450 fluorescence intensity (a.u.) for the first, 3240 fluorescence intensity (a.u.) for the second.

Going from “ATGTCTTAAGCAAGTTTTGACATCCTCATTACAGTGCGGCCGGAGTCACCTAGTGCAG” to “GTAAAGCCTCGATATATCGATCGATTCCAGCTGTGGCACCCGGAGTCACCTAGTGCAG”, the binding signal rises from 3390 fluorescence intensity (a.u.) to 3620 fluorescence intensity (a.u.).

Going from “AGAGCCCACCAGCTGCACCGGCGTGGCATCGTCCACTTGGCGGAGTCACCTAGTGCAG” to “TCGATTCCAGCTGTGGCACCCATAGAGAAATGAGCCCGTCCGGAGTCACCTAGTGCAG”, the binding signal rises from 5060 fluorescence intensity (a.u.) to 56300 fluorescence intensity (a.u.).

Compared with “AGTTGACGTGGCATACTGACACGTGGGCCCCATGTGGGTTCGGAGTCACCTAGTGCAG”, “AAACGTAATCTAATAACAAAACAAATTACAGAACTGTAAACGGAGTCACCTAGTGCAG” is lower in binding signal: 24900 fluorescence intensity (a.u.) for the first, 11100 fluorescence intensity (a.u.) for the second.

Compared with “ATCCACCGCTGAGTCCCAGACGAGCGAGGGCCAGATCATCCGGAGTCACCTAGTGCAG”, “GCATTATATTAGTAGGTCGTGTATTATATTAGTAGGTACTCGGAGTCACCTAGTGCAG” is higher in binding signal: 3410 fluorescence intensity (a.u.) for the first, 4260 fluorescence intensity (a.u.) for the second.

Going from “TGTAGGTATAAGAGTGAGTTGGTGAATTATAGGGTAGACTCGGAGTCACCTAGTGCAG” to “TAGAAAGTGCCCAATTAGTATAGGTATAGATAGATAGACTCGGAGTCACCTAGTGCAG”, the binding signal rises from 7410 fluorescence intensity (a.u.) to 51000 fluorescence intensity (a.u.).

First: ATTACATACTAATTACATATGTAAGTGAGGTGTAACTACTCGGAGTCACCTAGTGCAG
Second: GGCAATCATCTTGAAGCATATCAACCCAACCTGATGTTGTCGGAGTCACCTAGTGCAG
The binding signal of the first is lower: 4160 fluorescence intensity (a.u.) for the first, 28100 fluorescence intensity (a.u.) for the second.

Going from “TTGTTAATTACCGCGATTGATGTCGAGCTTGCATTTTGATCGGAGTCACCTAGTGCAG” to “TTATTGCAAAATAGAAGGATGACGCCACGACGGCCGCTGCCGGAGTCACCTAGTGCAG”, the binding signal falls from 3540 fluorescence intensity (a.u.) to 3330 fluorescence intensity (a.u.).

First: TCTGTTAGTGTCATACTGTCATCGACATATAATATTCCCTCGGAGTCACCTAGTGCAG
Second: TTACATACTGTATCATACTGACGTCAACGTATAATATTCCCGGAGTCACCTAGTGCAG
The binding signal of the first is higher: 42500 fluorescence intensity (a.u.) for the first, 8340 fluorescence intensity (a.u.) for the second.

First: CTATACTATTAATATATGGTCTCATCTGTCATACATATATCGGAGTCACCTAGTGCAG
Second: GCGCTTGCGCCTGACCGCCGCGTGACGACATGTTGTCACCCGGAGTCACCTAGTGCAG
The binding signal of the first is lower: 3830 fluorescence intensity (a.u.) for the first, 6800 fluorescence intensity (a.u.) for the second.

First: CGGTGACGACCACCCCACCTCACGATCCAACGGCCAATACCGGAGTCACCTAGTGCAG
Second: ACATGCAAAGATGCCACATCATCATCCACTATCACTAATTCGGAGTCACCTAGTGCAG
The binding signal of the first is lower: 4080 fluorescence intensity (a.u.) for the first, 17600 fluorescence intensity (a.u.) for the second.

First: AGAAGGTTGGAATTTAGTAAGTTGCAGTTACAAATTCAAGCGGAGTCACCTAGTGCAG
Second: TCACTCAAATTTACAGTGCATTTTCTTGTAAGTTACAGTGCGGAGTCACCTAGTGCAG
The binding signal of the first is higher: 53200 fluorescence intensity (a.u.) for the first, 4800 fluorescence intensity (a.u.) for the second.

Going from “TCTTTGGATATAAAGCAACTACAATTTCAAAGGTAACCAACGGAGTCACCTAGTGCAG” to “AAAATTGTTCAAAGGATGGCGTAACTTTGGCGTGGAATTACGGAGTCACCTAGTGCAG”, the binding signal falls from 3460 fluorescence intensity (a.u.) to 3180 fluorescence intensity (a.u.).

Compared with “GAATTACAAGGATGGTAAGGTTTGGTCTTTCAAAGTCTTACGGAGTCACCTAGTGCAG”, “AACAAGTGTGTTGGTGGTGGTGGAAGTTGTTACAGAATTGCGGAGTCACCTAGTGCAG” is lower in binding signal: 40100 fluorescence intensity (a.u.) for the first, 3470 fluorescence intensity (a.u.) for the second.

Compared with “AAGTTATAACCCACTACATACAAAGATACCACGTCATCATCGGAGTCACCTAGTGCAG”, “CATCAGATGCGCCCATCGCTTGAAGGAGAGACGCCGAGACCGGAGTCACCTAGTGCAG” is higher in binding signal: 15900 fluorescence intensity (a.u.) for the first, 27300 fluorescence intensity (a.u.) for the second.

Compared with “GCAGTCTTGTAGTCTCGTGCACCAATCGTCGCGCCGCGGCCGGAGTCACCTAGTGCAG”, “GCACCTTGAATGAATTATCTAGCAAAGCCAGCGTAGACGTCGGAGTCACCTAGTGCAG” is higher in binding signal: 22300 fluorescence intensity (a.u.) for the first, 30200 fluorescence intensity (a.u.) for the second.

First: TGTGTACGTCACATCCTAATTAACATCAACTTGATAAAATCGGAGTCACCTAGTGCAG
Second: TGGGTCCCTCCATGCTGAGTCAGCTTGTCAATCGGGTCAACGGAGTCACCTAGTGCAG
The binding signal of the first is lower: 7900 fluorescence intensity (a.u.) for the first, 21900 fluorescence intensity (a.u.) for the second.

Compared with “TGGCTCCCACGTTAACTTAGCCGCCACGTCAGCTAAAACCCGGAGTCACCTAGTGCAG”, “AAGCCTAAAACCTCCCCATCCACGTCACCCATCCTCCTCCCGGAGTCACCTAGTGCAG” is lower in binding signal: 46600 fluorescence intensity (a.u.) for the first, 22300 fluorescence intensity (a.u.) for the second.

First: GCCTAACCCTAACCCTAGCCGCCACCGCTCAACCGCCTCCCGGAGTCACCTAGTGCAG
Second: GGGCTCCCTCCACCGCCGCCTCCGCCACCGCCTCGCCGCCCGGAGTCACCTAGTGCAG
The binding signal of the first is higher: 65100 fluorescence intensity (a.u.) for the first, 3150 fluorescence intensity (a.u.) for the second.

First: ACACGCCACGCCGCCACCTCCACTTCGTTAACCCTTCTCCCGGAGTCACCTAGTGCAG
Second: ACCGCCGGTCCACTCACCCCTAACCCTAGCCGCTGCCGCCCGGAGTCACCTAGTGCAG
The binding signal of the first is higher: 5410 fluorescence intensity (a.u.) for the first, 4020 fluorescence intensity (a.u.) for the second.

First: GACGACTGCTGGTACACGGACATGAGGCTGCAGCCGACGACGGAGTCACCTAGTGCAG
Second: GCCACGCCCAACCCGTGTCACTGTCACGTGGGCCCCACCCCGGAGTCACCTAGTGCAG
The binding signal of the first is lower: 3480 fluorescence intensity (a.u.) for the first, 7720 fluorescence intensity (a.u.) for the second.

First: CAACCAATCAATCACATACGTGGACAACTGCAGAAAATGCCGGAGTCACCTAGTGCAG
Second: ACTGCCGGTTCAACTGCTCCACGGCTCCACTCCACGCATCCGGAGTCACCTAGTGCAG
The binding signal of the first is lower: 5610 fluorescence intensity (a.u.) for the first, 43300 fluorescence intensity (a.u.) for the second.

First: CGGCTCCGCCGCACTTGCTCGGCCGTCCACGCCGGCACGGCGGAGTCACCTAGTGCAG
Second: ATCGCGCATCCACTCCACACCACACGCTTCACTGGTTCCGCGGAGTCACCTAGTGCAG
The binding signal of the first is lower: 3640 fluorescence intensity (a.u.) for the first, 3870 fluorescence intensity (a.u.) for the second.

Compared with “ACTATGGATATCTGTTTTAGCTGACATGGCATCCTACTCACGGAGTCACCTAGTGCAG”, “ACCACTGTTTGTGGAGTGTGTGCACACACCACCTCCGATGCGGAGTCACCTAGTGCAG” is lower in binding signal: 8140 fluorescence intensity (a.u.) for the first, 3810 fluorescence intensity (a.u.) for the second.

Compared with “ATTCACTGATAATAGAGACCCACACGTTAGTATTGGAGTACGGAGTCACCTAGTGCAG”, “TGGATATACATATGCCATGTCGATTTTGTGCCGAAGTGGACGGAGTCACCTAGTGCAG” is higher in binding signal: 3140 fluorescence intensity (a.u.) for the first, 3330 fluorescence intensity (a.u.) for the second.

Going from “CTTCAGTTATGTTAATTACATGTCATTTGTTTTGTTACAACGGAGTCACCTAGTGCAG” to “AAGGTGAGGTTGGTCAACATTTGTCATCAAATTTTGATCACGGAGTCACCTAGTGCAG”, the binding signal falls from 4920 fluorescence intensity (a.u.) to 3400 fluorescence intensity (a.u.).

Compared with “CAAATGTCGATTTGGTTGTGGACATGTCAATGCCGATCAACGGAGTCACCTAGTGCAG”, “TGTGGTTGGTGTCGATTTGGAATGGGGTGAAATGGACTGGCGGAGTCACCTAGTGCAG” is lower in binding signal: 50200 fluorescence intensity (a.u.) for the first, 3260 fluorescence intensity (a.u.) for the second.

Compared with “GTTTTGTGATTTGGTACATGTGGTAGCATTCACCAAATGTCGGAGTCACCTAGTGCAG”, “TGCACCTAGGTGTACATGTCATTGTGTGTTTGTGGTTGGTCGGAGTCACCTAGTGCAG” is lower in binding signal: 39600 fluorescence intensity (a.u.) for the first, 4630 fluorescence intensity (a.u.) for the second.

First: AAATTATGTCATTTTGATCAACAGTTGGTACAGTAGTACACGGAGTCACCTAGTGCAG
Second: CATTTGTTTTATTTTAGCATTTGTCACTTACATGTGGGACCGGAGTCACCTAGTGCAG
The binding signal of the first is higher: 48000 fluorescence intensity (a.u.) for the first, 3180 fluorescence intensity (a.u.) for the second.
